POLH inh – qHTS for Inhibitors of Polymerase Eta; DNA polymerase eta (Homo sapiens), Q9Y253; recombinant Pol eta, fluorescent DNA replication assay; Potency, µM (top dose mostly 114 µM), for inactives: top-dose activity change, negative = inhibition, most hits filed as inhibitors; 390,000 tested, 1.2% active; AID 588591, 2011; note: potency is the fitted concentration of half-maximal effect; % is set by controls: 0 for no effect and ±100 for the full control effect
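Fluorescent replication assay: 50 nM final substrate added after a 15 min room-temperature compound preincubation with 10 nM enzyme. Signal taken at 0 min and again at 10 min.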
PI4K2A inh – qHTS for small molecular inhibitors of PI4K2A; 420,000 tested, 0.13% active; Phosphatidylinositol 4-kinase type 2-alpha (Homo sapiens), Q9BTU6; activity change, negative = inhibition, % at 76.9 µM; purified PI4K2A, ADP-Glo luminescence, 1 h; active compounds read low; AID 1346378, 2018; in the data active = activity change below about -50%; inconclusive = mostly about -30% to -49%;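 note: -100% = wells without enzyme as full effect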
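Compounds are screened against recombinant PI4K2A using PI as substrate and ATP, the latter dispensed at 300 microM. Reactions run one hour at ambient temperature before ADP-Glo detection; full inhibition defined by wells lacking enzyme.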
PI5P4K alpha inh – qHTS for Inhibitors of phosphatidylinositol 5-phosphate 4-kinase (PI5P4K) | Phosphatidylinositol 5-phosphate 4-kinase type-2 alpha (Homo sapiens), P48426 | PI5P4Kalpha enzyme, ADP-Glo luminescence, 60 min; active compounds read low | max response, % | 330,000 tested, 1.2% active | AID 652105, 2013; active = max response of -50% or lower; inconclusive = between -30% and -50%; inactive = -30% or higher; note: value at the top dose of about 77 µM; % is set by controls: 0 for no effect and ±100 for the full control effect
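ADP-Glo luminescence end-point after a 60 min room-temperature kinase reaction. PI5P4Kalpha and substrate in HEPES pH 7.4 buffer with EGTA, 0.1% CHAPS and 5% DMSO; ATP at 5 microM final.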
Pol iota inh – qHTS for Inhibitors of Polymerase Iota; DNA polymerase iota (Homo sapiens), Q9UNA4; Pol iota fluorescent replication assay, 10 min; Potency, µM (titrated, usually from 115 µM), for the others: at the top dose activity, negative = inhibition, actives largely listed as inhibitors; 390,000 tested, 1% active; note: potency is the fitted concentration of half-maximal effect
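Pol iota at 10 nM preincubated 15 min with compounds at room temperature; reaction started with fluorescent substrate, 50 nM final. Fluorescence read kinetically at 0 and 10 min; buffer-only wells as negative control.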
Pol kappa inh – qHTS for Inhibitors of Polymerase Kappa. DNA polymerase kappa (Homo sapiens), Q9UBT6. purified Pol kappa, fluorescent DNA synthesis assay, 10 min. Potency, µM (titrated, usually from 107 µM), inactives show at the highest dose activity, negative = inhibition, usual class: inhibitors. 400,000 tested, 0.53% active; note: potency is the fitted concentration of half-maximal effect; % is set by controls: 0 for no effect and ±100 for the full control effect
Target sequence (Q9UBT6 whole entry, looked up): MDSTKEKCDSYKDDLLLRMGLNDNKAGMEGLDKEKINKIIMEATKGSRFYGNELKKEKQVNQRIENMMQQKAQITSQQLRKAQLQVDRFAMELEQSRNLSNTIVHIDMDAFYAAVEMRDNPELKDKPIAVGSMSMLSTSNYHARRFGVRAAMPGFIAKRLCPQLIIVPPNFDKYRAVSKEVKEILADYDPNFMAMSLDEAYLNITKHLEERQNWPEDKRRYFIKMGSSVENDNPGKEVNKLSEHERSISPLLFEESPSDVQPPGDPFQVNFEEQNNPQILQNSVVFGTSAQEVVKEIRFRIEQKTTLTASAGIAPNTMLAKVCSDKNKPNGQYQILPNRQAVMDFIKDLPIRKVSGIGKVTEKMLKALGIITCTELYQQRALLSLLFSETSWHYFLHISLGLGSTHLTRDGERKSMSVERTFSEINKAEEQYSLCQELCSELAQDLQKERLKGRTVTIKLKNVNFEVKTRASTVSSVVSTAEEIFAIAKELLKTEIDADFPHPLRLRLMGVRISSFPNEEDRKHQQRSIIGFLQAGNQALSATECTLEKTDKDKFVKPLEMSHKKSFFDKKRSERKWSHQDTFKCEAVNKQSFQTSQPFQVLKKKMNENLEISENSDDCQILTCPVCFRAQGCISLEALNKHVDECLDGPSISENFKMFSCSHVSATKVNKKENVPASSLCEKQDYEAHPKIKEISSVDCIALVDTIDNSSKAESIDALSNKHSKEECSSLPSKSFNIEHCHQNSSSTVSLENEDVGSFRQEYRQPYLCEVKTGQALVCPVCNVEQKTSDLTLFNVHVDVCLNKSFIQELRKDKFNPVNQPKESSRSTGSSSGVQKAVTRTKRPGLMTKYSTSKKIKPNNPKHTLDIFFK
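10 nM Pol kappa was preincubated with compounds for 15 min at room temperature. Reaction started with 50 nM (final) substrate. Fluorescence read kinetically at 0 and 10 min.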
Pol beta inh – qHTS Assay for Inhibitors of DNA Polymerase Beta | 340,000 tested, 1.3% active | Pol beta primer extension/strand displacement, fluorescence kinetic | AID 485314, 2010 | Potency, µM (highest dose often 114 µM), for inactives: top-dose activity change, negative = inhibition, usual class: inhibitors; note: potency is the fitted concentration of half-maximal effect; % is set by controls: 0 for no effect and ±100 for the full control effect
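Pol beta (10 nM) and compounds were preincubated 15 min at room temperature, then 50 nM substrate (final) started primer extension/strand displacement. Reads were taken at 0 and 10 min; concentration-response data were fitted to a four-parameter Hill equation.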
An asterisk follows results filed as active; [ ] = dose if it differs, or a comment. Rows were chosen to be rich in hits. Some 2.8% of all compounds tested hit in one or more screens of this group. Unless noted, calls come from the whole dose curve; as a rule, active = well fitted inhibition curve with a large enough effect; inconclusive = small, poorly fitted or top-dose-only effect, or another doubt; inactive = no such curve, though single readings can be large or run the other way.

Results for O=C(O)COc1c(-c2ccco2)oc2ccccc2c1=O ?
POLH inh: -5.4%; PI4K2A inh: -4.0; PI5P4K alpha inh: 0.4; Pol iota inh: inconclusive; Pol kappa inh: -22.6%; Pol beta inh: 39.8µM*

Results for CCOc1ccccc1NC(=O)c1nn(C)c2c1CSc1ccccc1-2 ?
POLH inh: -12.1%; PI4K2A inh: -5.4; Pol iota inh: -27.9%; Pol kappa inh: -14.9%; Pol beta inh: 4.7%

How did COC(=O)c1c(NC(=O)CN2C(=O)NC3(CCC(C)CC3)C2=O)sc2c1CCC2 (stereo not drawn) do in these assays?
POLH inh: 3.2%; PI4K2A inh: -8.1; PI5P4K alpha inh: 4.0; Pol iota inh: inconclusive; Pol kappa inh: -13.4%

How did CCc1ccc(-c2ccc(SCC(=O)Nc3nnc(C)s3)nn2)cc1 do in these assays?
POLH inh: -9.7%; PI4K2A inh: 5.5; PI5P4K alpha inh: 1.4; Pol iota inh: 102.6%; Pol kappa inh: -15.0%; Pol beta inh: 39.8µM*

What do the screens show for `COc1ccc(-n2nc3c(c2NC(=O)C(=O)N2CCN(C)CC2)CSC3)cc1`?
POLH inh: -10.6%; PI4K2A inh: -2.6; Pol iota inh: -1.4%; Pol kappa inh: -3.0%[60.1 µM]; Pol beta inh: -18.9%

Results for CC[N+](C)(C)c1ccc(/C=C/c2ccncc2)cc1 ?
Pol iota inh: 79.4µM*; Pol kappa inh: -42.5%

What do the screens show for `Cc1nnc(SCC(=O)Nc2sc3c(c2C(N)=O)CCCC3)[nH]c1=O`?
POLH inh: 2.5%; PI4K2A inh: -2.2; PI5P4K alpha inh: inconclusive; Pol iota inh: -5.9%; Pol kappa inh: -24.4%; Pol beta inh: inconclusive

Results for CCOC(=O)c1nn2c(C(F)(F)F)cc(-c3ccc(OC)cc3)nc2c1Br ?
POLH inh: 31.6µM*; PI4K2A inh: 1.9; PI5P4K alpha inh: 0.6; Pol iota inh: -2.0%; Pol kappa inh: 10.5%; Pol beta inh: inconclusive

What do the screens show for `CCOC(=O)/C(C#N)=C\c1cc(OC)c(OC)cc1[N+](=O)[O-]`?
POLH inh: 1.1%; PI4K2A inh: 4.6; PI5P4K alpha inh: -70.2*; Pol iota inh: -10.2%; Pol kappa inh: -1.4%; Pol beta inh: 6.0%

Results for NC(=O)[C@@H]1CCNc2c(I)cc([N+](=O)[O-])cc2C(=O)N[C@@H](CCC(=O)O)C(=O)N[C@@H](CO)C(=O)N1 ?
POLH inh: 22.4µM*; PI4K2A inh: -1.5; PI5P4K alpha inh: 1.7; Pol iota inh: inconclusive; Pol kappa inh: inconclusive; Pol beta inh: -7.0%

Results for Cc1nc(SCC(=O)NCc2ccco2)[nH]c(=O)c1C ?
POLH inh: -15.6%; PI4K2A inh: 0.3; Pol iota inh: 79.4µM*; Pol kappa inh: -23.0%; Pol beta inh: inconclusive

How did Cc1ccc(-c2cc(C(=O)N(Cc3ccc(C(C)(C)C)cc3)Cc3ccco3)no2)cc1 do in these assays?
POLH inh: -17.4%; PI4K2A inh: 0.6; Pol iota inh: 36.3%; Pol kappa inh: 6.0%; Pol beta inh: 1.2%

How did O=C(O)CCN1C(=O)/C(=C\c2ccncc2)SC1=S do in these assays?
POLH inh: 1.6%; PI4K2A inh: 0.7; PI5P4K alpha inh: -8.3; Pol iota inh: 46.0%; Pol kappa inh: 8.3%; Pol beta inh: 1.3%

What do the screens show for `COc1ccc(CN(C)CC(=O)Nc2sc3c(c2C#N)CCC3)c(OC)c1`?
POLH inh: -25.7%; PI4K2A inh: 1.0; PI5P4K alpha inh: 14.0; Pol iota inh: 32.1%; Pol kappa inh: -13.2%; Pol beta inh: 20µM*

Results for COc1cc(/C=N/NC(=O)c2ccc(COc3ccccc3Cl)o2)cc(Br)c1O ?
POLH inh: inconclusive; PI4K2A inh: -4.3; PI5P4K alpha inh: -0.6; Pol iota inh: inconclusive; Pol kappa inh: -28.9%; Pol beta inh: 28.2µM*

What do the screens show for `Cc1ccc(C)c(-n2c(CCC(=O)O)ccc2-c2ccc(Cl)cc2)c1`?
POLH inh: 13.9%; PI4K2A inh: 2.2; Pol iota inh: -16.1%; Pol kappa inh: 4.4%; Pol beta inh: 7.94µM*

Results for Cc1ccc(NC(=O)CSc2n[nH]c(-c3ccco3)n2)c(C)c1 ?
POLH inh: -17.5%; PI4K2A inh: 0.7; PI5P4K alpha inh: 5.1; Pol iota inh: 97.1%; Pol kappa inh: -4.6%; Pol beta inh: -11.5%

How did O=C1CC(c2ccco2)CC(O)=C1C=Nc1ccccc1-c1ccccc1 (stereo not drawn) do in these assays?
POLH inh: -4.1%; PI4K2A inh: -5.2; PI5P4K alpha inh: 4.5; Pol iota inh: inconclusive; Pol kappa inh: -3.2%; Pol beta inh: -4.5%

Results for CCOC(=O)C1CCCN(C(=O)c2ccc3c(c2)N(Cc2ccccc2F)C(=O)c2ccccc2S3=O)C1 (stereo not drawn) ?
POLH inh: inconclusive; PI4K2A inh: 2.6; Pol iota inh: 27.5%; Pol kappa inh: -20.2%; Pol beta inh: 3.3%

Results for O=C(Oc1coc(CSc2nnc(NC(=O)C3CC3)s2)cc1=O)c1c(F)cccc1F ?
POLH inh: inconclusive; PI4K2A inh: 8.2; PI5P4K alpha inh: -22.8; Pol iota inh: inconclusive; Pol kappa inh: -42.7%; Pol beta inh: 20µM*

What do the screens show for `CC(=O)c1ccc(S(=O)(=O)Nc2ccc(C(=O)N(C)CC(=O)Nc3cccc(C)c3C)cc2)cc1`?
POLH inh: 31.6µM*; PI4K2A inh: -11.1; PI5P4K alpha inh: inconclusive; Pol iota inh: inconclusive; Pol kappa inh: inconclusive

What do the screens show for `CC(=O)Nc1sc2c(c1-c1nc3ccccc3s1)CCOC2`?
PI4K2A inh: 0.8

Results for CN(C)c1ccc(/C=C/c2cc[n+]([O-])c3ccccc23)cc1 ?
Pol iota inh: 5.6%; Pol kappa inh: 1.8%

Results for Cc1ccc(/C=c2/sc3nnc(-c4ccccc4Cl)n3c2=O)o1 ?
POLH inh: 14.1µM*; PI4K2A inh: 4.6; PI5P4K alpha inh: -25.4; Pol iota inh: inconclusive; Pol kappa inh: -28.7%; Pol beta inh: 39.8µM*

What do the screens show for `CSCCC(C(=O)NC1CCCC1)n1c(-c2ccncc2)nc2ccccc21` (stereo not drawn)?
PI4K2A inh: -0.9; PI5P4K alpha inh: 3.2

What do the screens show for `COc1ccc(CCC(=O)NCc2ccco2)cc1`?
POLH inh: 20µM*; PI4K2A inh: -12.3; PI5P4K alpha inh: -28.0; Pol iota inh: -53.2%; Pol kappa inh: inconclusive; Pol beta inh: 39.8µM*

Screening results (PubChem)
